AMPAR-TARP mod = modulators of GluA2-stargazin AMPA receptor complexes, primary screen, cell-based, membrane potential dye | Voltage-dependent calcium channel gamma-2 subunit (Mus musculus) + Glutamate receptor 2 … | HEK293 GluA2+stargazin, membrane potential dye (FDSS), glutamate EC50; hits were called plate by plate, in both directions | calls only at 30 µM | 40,000 compounds, 3.5% hits;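 active = any of four per-well response measures lying three or more SD from its plate-wide compound average, in either direction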
GIRK2 activator = activators of NPY4-receptor-primed GIRK2 channels, summary, cell-based, HEK293, thallium flux; G protein-activated inward rectifier potassium channel 2 (Homo sapiens), P48051; HEK293 GIRK2/NPY4 cells, thallium flux fluorescence; activation (% efficacy), % for hits at 37.5 µM; 34,000 tested, under 10 active; AID 1259324, 2017;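 active = primary screen hit, no activity in plain HEK293 cells, and in GIRK2-only cells above 5% efficacy rising with concentration; inactive = the rest, including fluorescent compounds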;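 also: efficacy is normalized control-subtracted fluorescence 15 s after thallium addition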
Target sequence (P48051 whole entry, looked up): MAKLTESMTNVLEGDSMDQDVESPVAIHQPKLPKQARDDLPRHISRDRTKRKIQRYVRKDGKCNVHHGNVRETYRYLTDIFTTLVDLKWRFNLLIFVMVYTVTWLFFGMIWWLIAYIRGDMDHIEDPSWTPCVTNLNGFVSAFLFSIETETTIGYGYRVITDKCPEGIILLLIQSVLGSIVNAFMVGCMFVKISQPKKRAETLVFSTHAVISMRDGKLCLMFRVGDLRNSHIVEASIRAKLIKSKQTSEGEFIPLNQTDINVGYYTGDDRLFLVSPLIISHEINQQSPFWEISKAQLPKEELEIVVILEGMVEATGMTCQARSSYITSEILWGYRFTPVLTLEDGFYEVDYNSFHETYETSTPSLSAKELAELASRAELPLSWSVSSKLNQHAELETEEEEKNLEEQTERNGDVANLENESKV
* marks the source's active call; other numbers are inactive results; i = inactive; . = no result shown; + = active, no number; ! = not active in a repeat. The entries come from a sample that favours hits as a whole.

SMILES | AMPAR-TARP mod | GIRK2 activator
O=C(Nc1cccc(-c2cnc3n2CCC3)c1)c1ccc2nc[nH]c2c1 | + | i
O=C(Cn1nc(-c2cccnc2)ccc1=O)Nc1nc2ccccc2[nH]1 | + | i
O=C(NCCc1ccsc1)Nc1ccccc1C(F)(F)F | i | i
CC(C)OC(=O)C1(C(=O)OC(C)C)CC(CO)(CO)C1 | i | .
COc1cccc(-c2cc(CC(=O)NCCCN3CCOCC3)no2)c1 | + | i
O=S(=O)(NCC(O)(c1ccco1)C1CC1)c1ccc2c(c1)OCCO2 (stereo not given) | i | i
O=C1CC(c2nc3ccccc3n2Cc2ccccc2F)CN1Cc1ccccc1 (stereo not given) | + | .
COc1ccc(-c2ccc(SCC(=O)Nc3ccccc3Cl)nn2)cc1OC | + | .
CCSc1ccccc1C(=O)N1CCC(c2nnc(-c3ccco3)s2)CC1 | i | i
COc1ccc(S(=O)(=O)N2CCN(Cc3nnnn3-c3ccccc3)CC2)cc1OC | i | i
Cc1ccc(C)c(Cn2c(C3CC(=O)N(c4ccccc4)C3)nc3ccccc32)c1 (stereo not given) | + | .
CCOc1ccc(-n2nnnc2SCC(=O)Nc2cccc(OC)c2)cc1 | i | i
COc1ccc(C(=O)Nc2nnc(-c3ccc(Br)s3)o2)cc1OC | + | i
COc1ccc(N2CCN(c3nc4c(c(=O)[nH]c(=O)n4C)n3CC(=O)c3ccccc3)CC2)cc1 | i | .
O=C1CC2(CCN(C(=O)c3ccc(-c4ccccc4)cc3)CC2)Oc2ccccc21 | i | .
CCc1nc(N2CCN(C)CC2)c2oc3ccccc3c2n1 | + | i
COc1ccc(C(=O)Nc2nnc(-c3ccccc3OC)o2)cc1 | i | .
COc1ccc(-c2cc(=O)n(CC(=O)NCCc3ccc(S(N)(=O)=O)cc3)cn2)cc1 | . | i
COc1ccc(CCNC(=O)CC2CCCCN2S(=O)(=O)c2ccc(Cl)cc2)cc1OC (stereo not given) | + | .
COc1ccc(NC(=O)NCC#CCN2CCc3ccccc3C2)cc1OC | i | i
Cc1ccc(S(=O)(=O)N2CCC(C(=O)Nc3nc4c(s3)CCCC4)CC2)cc1 | i | i
Cc1c(C(=O)Nc2cccc(N3CCCC3=O)c2)cccc1[N+](=O)[O-] | + | i
CCSC1=NCCN1S(=O)(=O)c1ccc(Br)cc1 | i | .
Cn1c(C2CC(=O)N(CCc3ccccc3)C2)nc2ccccc21 (stereo not given) | i | .
O=C(NC1CCCCC1)N(CCc1ccccc1)Cc1ccccn1 | i | i
SMILES | AMPAR-TARP mod | GIRK2 activator
CCC(=O)Nc1nc2ccc([N+](=O)[O-])cc2s1 | + | i
CCN1CCc2nc(N)sc2C1 | + | i
COc1ccc(CNC(=O)Cn2c(=O)n(CCCCC(=O)NCC(C)C)c(=O)c3ccccc32)cc1 | i | .
CC(=O)N1CC(C(=O)Nc2cc(Cl)ccc2C#N)C1 | i | i
O=C(CCCn1nc(-c2ccccc2)ccc1=O)Nc1ccc2c(c1)OCCO2 | . | i
CCC(=O)Nc1ccc(N2CCCCC2=O)c(OC)c1 | + | .
Cc1cc([N+](=O)[O-])ccc1NC(=O)C(=O)NCCc1ccccc1 | i | .
COc1ccc(CCC(=O)Nc2ccc(N3CCCCC3=O)c(C)c2)cc1 | i | i
O=C(Nc1ccc(Cl)c(Cl)c1)Nc1ccc2cn[nH]c2c1 | i | i
O=C(CC1CCCCN1S(=O)(=O)c1cccs1)NCc1ccco1 (stereo not given) | i | .
Cn1c(=O)c2cc(C(=O)Nc3ccc(Oc4ccccc4)cc3)sc2n(C)c1=O | i | i
Cc1cc(C)c(C(=O)NCCc2ccccc2)c(C)c1 | +! | i
COc1cccc2cc(C(=O)NCC3CCN(C(=O)Nc4ccc(F)cc4)CC3)oc12 | i | i
O=C(NCC(O)c1ccsc1)C1(c2ccccc2)CCOCC1 (stereo not given) | i | i
C=C(C)Cn1c(N/N=C/c2cccc(OC)c2O)nc2c1c(=O)n(C)c(=O)n2C | i | .
CCN1CCN(c2nc3c(c(=O)[nH]c(=O)n3C)n2CCCOc2ccccc2)CC1 | + | .
COc1cccc(C(=O)NCCS(=O)(=O)N2CCOCC2)c1 | i | .
C=CCN(CC=C)C(=O)Cn1c(C2CC(=O)N(c3cccc(C)c3)C2)nc2ccccc21 (stereo not given) | i | i
COc1ccc(/C=C2\Oc3c4c(cc(C)c3C2=O)OCN(C2CC2)C4)cc1OC | i | i
O=C(Nc1ccccc1Oc1ccccc1)c1ccno1 | i | i

From PubChem
